Rows were chosen to be rich in hits. Some 11% of all compounds tested hit in one or more screens of this group.
USP30 block: human USP30 deubiquitinase inhibition; 47,000 tested, 5.3% active; inhibition, % at 25 µM; purified USP30, Ub-rhodamine cleavage fluorescence; Q70CQ3
USP17 inh: human USP17-like deubiquitinase inhibition | purified USP17, Ub-rhodamine cleavage fluorescence, 3 h | inhibition, % at 50 µM | 47,000 tested, 6.5% active
USP28 block: human USP28 deubiquitinase inhibition | Q96RU2 | purified USP28, Ub-rhodamine cleavage fluorescence, 30 min | inhibition, % at 25 µM | 47,000 tested, 3% active | AID 1645857
Target sequence (Q96RU2 whole entry, looked up): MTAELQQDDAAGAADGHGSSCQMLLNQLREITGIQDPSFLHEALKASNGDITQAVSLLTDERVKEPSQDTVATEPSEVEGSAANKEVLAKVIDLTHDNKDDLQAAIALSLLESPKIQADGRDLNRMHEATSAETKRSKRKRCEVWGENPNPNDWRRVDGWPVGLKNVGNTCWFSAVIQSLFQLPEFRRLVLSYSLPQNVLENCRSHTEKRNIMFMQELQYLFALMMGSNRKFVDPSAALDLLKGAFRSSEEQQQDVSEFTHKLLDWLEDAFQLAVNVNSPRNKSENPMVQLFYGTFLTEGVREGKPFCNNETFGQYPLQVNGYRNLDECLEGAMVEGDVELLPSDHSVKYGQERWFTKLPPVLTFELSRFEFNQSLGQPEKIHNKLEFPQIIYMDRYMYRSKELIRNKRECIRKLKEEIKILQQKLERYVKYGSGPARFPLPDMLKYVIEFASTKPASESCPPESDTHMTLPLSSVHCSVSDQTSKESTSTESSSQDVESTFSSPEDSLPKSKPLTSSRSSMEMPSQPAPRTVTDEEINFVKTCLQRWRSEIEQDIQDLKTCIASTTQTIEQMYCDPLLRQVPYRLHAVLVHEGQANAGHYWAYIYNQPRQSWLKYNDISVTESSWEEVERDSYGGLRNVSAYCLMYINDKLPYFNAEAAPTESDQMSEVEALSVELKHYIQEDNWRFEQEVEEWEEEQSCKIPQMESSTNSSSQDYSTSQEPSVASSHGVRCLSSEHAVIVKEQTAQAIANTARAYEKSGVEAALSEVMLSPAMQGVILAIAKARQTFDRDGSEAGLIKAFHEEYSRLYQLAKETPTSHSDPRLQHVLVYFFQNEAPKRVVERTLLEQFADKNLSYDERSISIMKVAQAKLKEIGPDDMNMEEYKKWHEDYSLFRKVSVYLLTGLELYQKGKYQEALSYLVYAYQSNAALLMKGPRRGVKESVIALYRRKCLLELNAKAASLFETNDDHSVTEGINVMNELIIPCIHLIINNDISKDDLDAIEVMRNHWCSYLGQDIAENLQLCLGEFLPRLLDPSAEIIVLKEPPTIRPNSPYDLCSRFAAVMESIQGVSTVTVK
Starred values were filed as active, the others as inactive. No stated cut-off is given here; in the data, active means inhibition above about 30%; inactive means the rest.

How did CCCCNC(=O)c1cc2c(=O)n3ccccc3nc2n1CCCOC do in these assays?
USP30 block: 2.8; USP17 inh: 2.4; USP28 block: -3.3

How did CC(C)N(C(=O)COC(=O)c1cc(S(=O)(=O)N2CCCCC2)ccc1N1CCOCC1)c1ccccc1 do in these assays?
USP30 block: 25.7; USP17 inh: 4.6; USP28 block: 20.0

How did O=C(NCC1(O)CCc2ccccc21)c1ccc2c(c1)OCO2 (centres undefined) do in these assays?
USP30 block: 33.2*; USP17 inh: 15.0; USP28 block: 10.1

How did Cc1cccc(CN2C(=O)c3ccccc3Sc3ccc(C(=O)NC4CCCC4)cc32)c1 do in these assays?
USP30 block: 0.4; USP17 inh: -5.9; USP28 block: 1.6

How did COCCCn1c(C(=O)Nc2ccccc2OC)cc2c(=O)n3ccccc3nc21 do in these assays?
USP30 block: 35.1*; USP17 inh: 77.1*; USP28 block: 7.0

What do the screens show for `O=C1OC2CC1N(C(=O)COc1ccc(Cl)cc1)C2` (centres undefined)?
USP30 block: -2.1; USP28 block: -1.7

How did Cc1ccc(S(=O)(=O)N(CC(=O)NCC(C)C)Cc2ccccc2F)cc1 do in these assays?
USP30 block: -4.2; USP17 inh: -23.3; USP28 block: -20.6

How did O=c1c2ccsc2ncn1Cc1ccccc1F do in these assays?
USP30 block: 0.6; USP17 inh: -13.7; USP28 block: 32.5*

What do the screens show for `O=C(COc1ccccc1)Nc1cc(-c2ccc(F)c(F)c2)no1`?
USP17 inh: 81.0*

How did N#Cc1cccc(NC(=O)COC(=O)c2n[nH]c3ccccc23)c1 do in these assays?
USP30 block: -119.8; USP17 inh: 47.5*; USP28 block: 8.0

What do the screens show for `CC(C)C(=O)N1C[C@@H]2CN(Cc3cccc(F)c3)[C@@H]2C1`?
USP30 block: -20.1; USP17 inh: -16.6; USP28 block: -10.3

What do the screens show for `CN(C(=O)Cn1c(=O)n(CCC(=O)NCc2ccc3c(c2)OCO3)c(=O)c2ccccc21)C1CCCCC1`?
USP30 block: 30.3*; USP17 inh: 0.0; USP28 block: 11.6

Results for CC(C)(C)N=C1Nc2ccccc2NC12CCCNC2 (centres undefined) ?
USP30 block: -74.1; USP17 inh: -18.8; USP28 block: -6.8

How did Cc1noc(-c2ccc(-n3cnc(C(=O)NCc4ccccc4)c3)nc2)n1 do in these assays?
USP30 block: 30.4*; USP17 inh: 20.9; USP28 block: 6.5

Results for COc1cc2nc(CN3CCN(c4ccccc4F)CC3)[nH]c(=O)c2cc1OC ?
USP30 block: -3.8; USP17 inh: -6.9; USP28 block: 1.2

How did Cc1ccc(C2=NC3(CCCCCC3)N(CC(=O)Nc3ccc(C)c(C)c3)C2=O)cc1 do in these assays?
USP30 block: 15.1; USP17 inh: 0.0; USP28 block: -1.0

Results for CCN1CCN(c2ccc(NC(=O)c3ccc4c(c3)OCO4)cn2)C1=O ?
USP30 block: 16.0; USP17 inh: 0.8; USP28 block: 8.1

How did O=C(Cc1ccc2c(c1)OCCO2)Nc1ccc(F)cc1F do in these assays?
USP17 inh: -5.3

What do the screens show for `CCOc1ccc2nc(-n3nc(C)c4c3NC(=O)CC4c3cc(F)ccc3F)sc2c1` (centres undefined)?
USP30 block: -31.7; USP17 inh: -3.8; USP28 block: -21.2

What do the screens show for `Cc1nc(N2CCCC2)ncc1-c1cc(=O)[nH]c(N2CCc3ccccc3C2)n1`?
USP30 block: -27.9; USP17 inh: 77.8*; USP28 block: -0.2

How did CN1CCCc2cc(C(=O)NC3CCN(Cc4ccccc4)CC3)sc21 do in these assays?
USP30 block: -221.6; USP17 inh: -75.4; USP28 block: -80.7

Results for COc1ccc(Cn2nnc(C(=O)NC(C)C)c2-n2cccc2)cc1 ?
USP30 block: -81.0; USP17 inh: 14.6; USP28 block: 5.8

How did COc1cnc(CSc2ncccn2)cc1OCC(=O)Nc1ccc(C)cc1C do in these assays?
USP30 block: 8.7; USP17 inh: 8.2; USP28 block: -13.4

How did COc1ccc(C(C)NC(=O)c2cnc(-c3ccccc3)nc2-c2ccncc2)cc1 (centres undefined) do in these assays?
USP30 block: inactive; USP17 inh: 40.2*; USP28 block: -125.7

Results for O=C(NCc1nc2ccccc2[nH]1)c1cccc(S(=O)(=O)N2CCc3ccccc32)c1 ?
USP30 block: 59.1*; USP17 inh: 31.5*; USP28 block: 29.3

How did COc1ccc(NC(=O)CS(=O)(=O)c2[nH]c(-c3ccccc3)nc2-c2ccc(C)cc2)cc1 do in these assays?
USP30 block: 29.5; USP17 inh: 24.0; USP28 block: 1.7

What do the screens show for `O=C(CCc1cccnc1)N1CCCC2(CCCN2Cc2ccc(Cl)cc2)C1` (centres undefined)?
USP30 block: 0.5; USP17 inh: -22.9; USP28 block: -3.1

What do the screens show for `CCOC(=O)c1cnn(-c2nc3ccccc3s2)c1N=CN(C)C`?
USP30 block: 97.3*; USP17 inh: 69.9*; USP28 block: 68.6*

What do the screens show for `Cc1nc(N2CCCC2)ncc1-c1cc(=O)[nH]c(N2CCC(Cc3ccccc3)CC2)n1`?
USP30 block: 9.6; USP17 inh: 9.8; USP28 block: 6.0

What do the screens show for `COc1cc(NC(=O)Cn2c(=O)n(-c3ccc(CC(=O)NCc4ccco4)cc3)c(=O)c3ccccc32)cc(OC)c1`?
USP30 block: 9.5; USP17 inh: 3.8; USP28 block: 9.4

What do the screens show for `Cc1ccc(-n2nnc(C(=O)NCc3ccc(F)cc3F)c2-c2cccnc2)cc1`?
USP30 block: 26.7; USP28 block: 9.4

How did O=C(Nc1cccc2cnccc12)N1CCCCCC1 do in these assays?
USP30 block: 4.5; USP17 inh: 33.6*; USP28 block: 10.1

How did O=C(Nc1cccc(Cl)c1Cl)N1CCCN(Cc2ccc(F)cc2)CC1 do in these assays?
USP30 block: 15.1; USP17 inh: 0.1; USP28 block: 3.0

How did COc1ccc(-c2oc3ncnc(NCc4ccco4)c3c2-c2ccc(OC)cc2)cc1 do in these assays?
USP30 block: 13.7; USP17 inh: 30.3*; USP28 block: 9.6

Results for COc1ccc(S(=O)(=O)N(C(=O)c2ccccc2)c2ccc3oc(C)c(C(C)=O)c3c2)cc1 ?
USP30 block: 15.6; USP17 inh: 7.8; USP28 block: 10.4

How did COc1cc(N)c(Cl)cc1C(=O)OCC(=O)NCc1ccc2c(c1)OCO2 do in these assays?
USP30 block: -23.0; USP17 inh: 4.5; USP28 block: 0.5

How did CCc1ccc(NC(=O)COC(=O)c2n[nH]c3ccccc23)cc1 do in these assays?
USP30 block: 27.6; USP17 inh: 71.2*; USP28 block: 43.3*
